CHX counter: Cycloheximide Counterscreen for Small Molecule Inhibitors of Shiga Toxin | cell reporter, cycloheximide protein synthesis inhibition counterscreen | max response, % | hit rate 12% among 300,000 | AID 2314, 2010; in the data active means max response mostly above about 13%, no sharp cut-off; inactive means mostly below about 14%; further: read at 38.3 µM for the half of the compounds with a filed dose; 0% is about no effect
Shiga toxin inh: A qHTS for Small Molecule Inhibitors of Shiga Toxin; hit rate 9.2% among 290,000; Vero cells, Shiga toxin protein synthesis inhibition reporter; inhibition, % at 38.7 µM; in the data active means inhibition mostly above about 28%, no sharp cut-off; inactive means mostly below about 43%; further: 0% is about no effect
Pf growth 96h: Primary qHTS for delayed death inhibitors of the malarial parasite plastid, 96 hour incubation; P. falciparum luciferase reporter growth, 96 h; Potency, µM (doses to about 28.7 µM), for inactives: at the top dose activity change, negative = inhibition, most hits filed as inhibitors; hit rate 6.9% among 320,000; AID 504834, 2011; further: potency means the concentration at half of the fitted maximal effect; on the % scale 0 is the no-effect control and ±100 the full control effect
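Luminescence readout: decreased luciferase signal marks inhibited growth of reporter-expressing P. falciparum in infected red cells (2% hematocrit, 0.05% parasitemia final), exposed to compound two generations (96 h, 37 C, 5% CO2).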
Pf growth 48h: Primary qHTS for delayed death inhibitors of the malarial parasite plastid, 48 hour incubation | hit rate 5.9% among 310,000 | P. falciparum luciferase growth in erythrocytes, 48 h | Potency, µM (series often up to 28.7 µM), for inactives: top-dose activity change, negative = inhibition, actives largely listed as inhibitors | AID 504832, 2011; further: potency means the concentration at half of the fitted maximal effect; on the % scale 0 is the no-effect control and ±100 the full control effect
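Parasite viability was followed by luminescence of a genomically integrated firefly luciferase. Cultures held 0.1% parasitemia at 2% hematocrit (final), incubated under 5% CO2 at 37 C.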
NS1 inh: qHTS Assay for Inhibitors of Influenza NS1 Protein Function | Potency, µM (series often up to 46.1 µM), for inactives: top-dose activity, positive = more growth | hit rate 0.4% among 270,000 | AID 2326, 2010; calls by dose curve; further: potency means the concentration at half of the fitted maximal effect; actives are rising curves; nearly all actives have a fitted effect of over 50% in size
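In this qHTS, NS1 from influenza A is expressed in budding yeast, where it slows growth. Cells are switched from glucose to 2% galactose medium (pH 6.0, -URA), treated with compound, and growth recovery is read at OD600.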
An asterisk follows results filed as active; i = inactive; ? = inconclusive; . = not tested or not shown; [ ] = dose if it differs, or a comment. Most compounds without a hit are left out; they make up all but 21% or so of the library. Unless noted, the call rests on the fitted dose curve; in most records, active means well fitted inhibition curve with a large enough effect; inconclusive means small, poorly fitted or top-dose-only effect, or another doubt; inactive means no such curve, though single readings can be large or run the other way.

SMILES | CHX counter | Shiga toxin inh | Pf growth 96h | Pf growth 48h | NS1 inh
O=C(Nc1cccc(NC(=O)c2ccccc2[N+](=O)[O-])n1)c1ccccc1[N+](=O)[O-] | -1.6 | 18.8 | -5.9% | -17.1% | -6.7%
O=C(CC(Nc1ccccc1)C(=O)O)c1ccccc1 (stereo not drawn) | 36.7* | 139.0* | . | 173.6% | -55.5%
Cc1ccc(NC(=O)CCC(=O)c2cccs2)c(Br)c1 | 35.9* | 115.1* | 51.5% | 88.9% | -1.4%
CCCNC(=O)C(=O)NCC(c1ccc2c(c1)OCO2)N1CCN(c2ccc(F)cc2)CC1 (stereo not drawn) | -7.1 | -7.2 | -8.0% | -23.1% | 4.9%
Nc1nc(CCl)nc(Nc2cccc3ccccc23)n1 | 8.3 | 15.1 | 13.1µM* | ? | 7.0%
Nc1nnnn1/N=C/C=C/c1ccccc1 | 17.4* | 41.0 | 0.9% | 32.6% | -7.9%
CC(C)Cc1ccc(/C=C/C(=O)N2CCCCC2)cc1 | 43.5* | 67.4* | 164.9% | 194.9% | .
CC1CCCC(NC(=O)NC(=O)COC(=O)C2=NN(c3ccccc3)C(=O)CC2)C1C (stereo not drawn) | . | . | ? | 3.1% | .
COc1cccc(OC)c1C(=O)NC(C)C12CC3CC(CC(C3)C1)C2 (stereo not drawn) | -0.1 | -9.0 | ? | . | -50.8%
COc1ccc(CC2(CO)CCN(Cc3cccn3-c3ccccn3)CC2)cc1 | -1.3 | -8.3 | 3.1% | ? | 0.5%
COc1ccccc1N(C)S(=O)(=O)c1ccc(C(=O)Nc2ccc3nc(C)sc3c2)cc1 | -2.3 | 5.5 | ? | -26.0% | -0.8%
COc1cc(NC(=O)C(=O)Nc2ccc3nc4n(c(=O)c3c2)CCCCC4)cc(OC)c1OC | 2.4 | -9.7 | -0.4% | 7.2% | 5.5%
N#Cc1nc(-c2cccc3ccccc23)oc1NCCN1CCCCC1 | 18.8 | 32.3 | . | ? | 2.2%
N#Cc1ccc(OCC(=O)N2CCN(S(=O)(=O)c3cccc(Cl)c3)CC2)cc1 | . | . | 9.28µM* | ? | .
CSc1nsc(SCC(=O)Nc2ccccc2C(=O)O)n1 | 18.6* | 44.3* | -25.3% | 15.9% | 6.8%
CC(C)/C(=N\NC(=O)Nc1ccccc1)c1ccccc1 | 18.3 | 26.7 | ? | ? | -8.2%
CCN(Cc1nc(-c2cccc(C)c2)no1)C(=O)c1ccc2c(c1)OCO2 | 9.6 | 17.5 | -17.9% | -3.1% | -28.5%
CCOC(=O)c1ccc(NC(=O)c2cccc(S(=O)(=O)N3CCN(C(C)=O)CC3)c2)cc1 | -3.0 | 2.5 | 9.28µM* | ? | -0.7%
CC1CCN(C(=O)CN2C(=O)C(=O)N(C(C)C)C2=O)c2ccccc2S1 (stereo not drawn) | . | . | 70.5% | 15.3% | .
Cn1cccc1C(=O)OCc1csc(-c2ccccc2)n1 | 22.3* | 77.1* | i | 164.2% | -59.0%
O=C(O)CN1C(=O)c2cccc(Oc3ccc(Cl)cc3)c2C1=O | -2.9 | -30.1 | . | 14.3% | 13.6%
COc1cc(NS(=O)(=O)c2ccc(Nc3nc(-c4ccccn4)cs3)cc2)nc(OC)n1 | -3.1 | 10.0 | -6.3% | 9.5% | 8.8%
CNc1ccc(Br)cc(C(=O)/C=C/c2ccc(OC)cc2OC)c1=O | 64.9* | 79.6* | ? | ? | ?
Cc1nn(-c2ccccc2)c(Cl)c1/C=N/NC(=O)OC(C)(C)C | 37.7* | 71.1* | ? | -2.5% | -3.6%
S=C(NC1CC1)N1CCN(C(=S)NC2CC2)CC1 | 28.4* | 7.2 | ? | -4.3% | -5.3%
SMILES | CHX counter | Shiga toxin inh | Pf growth 96h | Pf growth 48h | NS1 inh
O=C(Nc1ccc2c(c1)OCO2)N1CCN(C/C=C/c2ccccc2)CC1 | 6.2 | 20.5 | 7.8% | 0.6% | -12.3%
O=C(NCC(=O)N(c1cccc(F)c1)C(C(=O)NC1CCCC1)c1cccnc1)c1ccco1 (stereo not drawn) | 1.4 | -15.7 | -2.6% | 13.9% | -14.6%
COc1ccc(C(=O)CC(=O)C(=O)Nc2ccccc2OC)cc1 | 7.5 | 27.1 | 40.3% | . | -45.4%
CCOc1ccc(C(=O)NNC(=O)CNC(=O)c2ccc(C)s2)cc1OC | . | . | -14.5% | ? | .
Cc1ccc(-c2nnc(N(C)C(=O)c3cccnc3)s2)cc1 | 33.8* | 77.3 | ? | 76.0% | -24.6%
Cc1ccc(OCC(O)Cn2c3ccccc3c3ccccc32)cc1 (stereo not drawn) | -3.6 | 21.2 | ? | 9.28µM* | -67.2%
CCCCC(=O)Nc1ccc(C(=O)NNC(=O)c2ccc(C)c(Br)c2)cc1 | 0.6 | -2.2 | -7.0% | 2.4% | 7.7%
O=C(O)Cn1c(SCCOc2ccc(Cl)cc2)nc2ccccc21 | -2.2 | -15.5 | ? | 0.6% | 11.1%
CCOC(=O)N1CCN(c2ccc(O)cc2)CC1 | -1.7 | 1.6 | ? | . | 11.6%
CC(=O)c1c(C)[nH]c(C(=O)Nc2ccc(Cl)c(S(=O)(=O)N(C)C)c2)c1C | 23.9* | 108.9* | ? | ? | -0.4%
CC(=O)Nc1nc(-c2ccccc2)ns1 | 23.3* | 38.1* | 146.1% | 161.1% | -10.4%
Cc1sc(NC(=O)CS(=O)(=O)c2ccccc2)c(C#N)c1C | . | . | 72.8% | 60.7% | .
Cc1ccc(N2C(=O)CC(SCC(=O)Nc3ccc(S(N)(=O)=O)cc3)C2=O)cc1 (stereo not drawn) | 63.7* | 154.4* | 298.2% | 147.6% | .
COC(=O)C(=Cc1ccc(OCc2ccc([N+](=O)[O-])cc2)c(OC)c1)C(=O)OC | 23.9* | 41.8* | -1.8% | ? | -1.4%
Nc1nc2c(C(=O)N3CCOCC3)nnn2c2ccccc12 | 21.4* | 60.4* | 267.3% | 235.7% | 5.6%
O=C(CNc1ccccc1)NN=C1CCCC1 | -0.8 | 4.4 | 9.2% | -5.5% | .
COc1cccc2[nH]c(=O)c(-c3ccccc3)cc12 | 61.2* | 120.5* | 133.4% | -8.1%[0.00184 µM] | -33.7%
O=C(O)c1ccc(N/N=C/c2ccc3nccnc3c2)cc1 | -5.8 | -22.8 | -41.7% | -103.2% | -35.3%
CCOc1cc(C2NC(=O)CCC2[N+](=O)[O-])cc(Br)c1OCC (stereo not drawn) | -1.8 | -6.3 | 3.1% | -28.5%[0.00184 µM] | 2.5%
C(=N\N=C\c1ccccc1)/c1ccccc1 | 55.2* | 132.3* | -24.3% | i | 8.3%
FC(F)(F)c1nnc2ccc(Sc3ccccn3)nn12 | -2.3 | -7.2 | 32.1% | 17.4% | -11.8%
Cc1nc(NC(C)c2ccccc2)sc1C(=O)Nc1ccccc1 (stereo not drawn) | 5.3 | 11.5 | 50.3% | ? | .
CC1(C)CC(=O)C(C=NCCN2CCNCC2)=C(O)C1 | -6.7 | -12.2 | -17.5% | -8.3% | 1.1%
CCN(CC)CCCC(C)NC(=O)c1c(NC(=O)c2ccccc2)sc2c1CCCC2 (stereo not drawn) | -5.7 | -16.5 | -22.5% | ? | -13.3%
CCC1Nc2ncnc(N3CCN(c4ccccc4)CC3)c2N(Cc2ccc(C)cc2)C1=O (stereo not drawn) | . | . | 11.7µM* | ? | .
CCc1cccc(NC(=S)N2CCC(c3ccccc3)C2)c1 (stereo not drawn) | 65.0* | 74.2* | 8.8% | 68.0% | .
O=C(Nc1ccccc1C(=O)OCC(=O)N1CCc2ccccc2C1)c1ccco1 | 42.0* | 73.3* | -5.2% | ? | -86.9%
Cc1ccc(C(=O)N[C@@H](C)CN2C3=NC[C@H](C)N3C[C@H]2Cc2ccc(O)cc2)cc1Br | 12.2 | 5.0 | 4.15µM* | 10.4µM* | -8.0%
O=C(N/N=C/c1ccncc1)c1cccs1 | 52.3* | 90.7* | ? | . | -11.1%
CCOc1ccccc1-n1nnnc1SCC(=O)Nc1cc(C)on1 | -2.7 | -11.9 | 2.7% | ? | -8.8%

High-throughput results (PubChem)
